Reference: the supplement of paper PMC12350171
Where a name gives a salt, the structure may show the parent alone. A number with no mark means an inactive call.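 How the source made its calls: active = normalised median growth AUC below 0.1 of DMSO control; inactive = AUC 0.1 or higher.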

Tests used:
Test in all cases: growth AUC normalised to DMSO control (median) (fraction of control); higher = less growth inhibition, active = hit call of the paper
Conditions in all cases: 20 µM
P. vulgatus RND KO = tested on: P. vulgatus RND KO
Method in brief: (§1)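 In 96-well plates of mGAM seeded at OD578 0.01, strains that had been passaged twice overnight without oxygen were exposed to approved-drug library compounds at 20 μM with 1% DMSO. Hourly OD578 readings were taken for 24 h in an anaerobic incubator. The trapezoidal-rule area under the curve, with curves truncated at entry into stationary phase, was expressed relative to same-plate vehicle wells as the median of three biological replicates.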

[1] = tested on: S. enterica typhimurium WT
Method in brief: as §1

[2] = tested on: S. enterica typhimurium tolC KO
Method in brief: as §1

P. vulgatus WT = tested on: P. vulgatus WT
Method in brief: as §1
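Further: active when median AUC fell below 0.1.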

| Structure (SMILES) | growth AUC normalised to DMSO control (P. vulgatus RND KO) | growth AUC normalised to DMSO control [1] | growth AUC normalised to DMSO control [2] | growth AUC normalised to DMSO control (P. vulgatus WT) |
| --- | --- | --- | --- | --- |
| Cn1nnnc1SCC1=C(C(=O)O)N2C(=O)[C@@H](NC(=O)[C@H](O)c3ccccc3)[C@H]2SC1 [Cefamandole sodium salt] | 0.204 | 0.0103 (active) | 0.00496 (active) | – |
| CO/N=C(\C(=O)N[C@@H]1C(=O)N2C(C(=O)OC(C)OC(C)=O)=C(COC(N)=O)CS[C@H]12)c1ccco1 (some centres not stated) [Cefuroxime axetil] | – | 1.1 | – | 0.664 |
| O=C(O)C1CSCN1 (configuration not stated) [Timonacic] | 0.993 | 0.998 | 0.998 | 0.999 |
| CCCC(CCC)C(=O)O[C@H]1C[C@H]2CC[C@@H](C1)[N+]2(C)C [Anisotropine Methylbromide] | 1.09 | 0.997 | 0.994 | 1.12 |
| O=C1c2cccc(O)c2C(=O)c2c(O)cccc21 [Danthron] | 0.689 | 0.991 | 0.369 | 0.525 |
| CCOC(=O)[C@H](CCc1ccccc1)N[C@@H](C)C(=O)N1[C@H](C(=O)O)C[C@H]2CCCC[C@@H]21 [Trandolapril] | 0.986 | 1.01 | 0.998 | 0.992 |
| O=c1[nH]cnc2c1ncn2[C@@H]1O[C@H](CO)[C@@H](O)[C@H]1O [Inosine] | 1.01 | 0.991 | 1.01 | 1.04 |
| COCC1=C(C(=O)OC(C)OC(=O)OC(C)C)N2C(=O)[C@@H](NC(=O)/C(=N\OC)c3csc(N)n3)[C@H]2SC1 (some centres not stated) [Cefpodoxime proxetil] | – | 0.853 | 0.338 | – |
| CC/C=C(\C(=O)N[C@@H]1C(=O)N2C(C(=O)OCOC(=O)C(C)(C)C)=C(COC(N)=O)CS[C@H]12)c1csc(N)n1 [Cefcapene pivoxil hydrochloride monohydrate] | – | 1.03 | 0.159 | – |
| CN1c2cc(O)c(N=NC(N)=O)cc2CC1S(=O)(=O)O (configuration not stated) [Carbazochrome sodium sulfonate] | 1.01 | 1 | 0.993 | 1 |
| CO/N=C(\C(=O)N[C@@H]1C(=O)N2C(C(=O)[O-])=C(C[n+]3ccn4ncccc43)CS[C@H]12)c1nsc(N)n1 [Cefozopran hydrochloride] | – | 0.0996 (active) | 0.1 | 0.128 |
| CCOc1ccc2nc3cc(N)ccc3c(N)c2c1 [Ethacridine lactate] | 0.999 | 0.991 | 0.977 | 0.961 |
| NC(=O)NS(=O)(=O)c1ccc(N)cc1 [Sulfacarbamide] | 0.997 | 0.995 | 1 | 1.01 |
| CN1CCC(=C2c3ccccc3CCc3cccnc32)CC1 [Azatadine maleate] | 0.998 | 1 | 0.993 | 0.987 |
| CN1CCN(C2Cc3ccccc3Sc3ccc(Cl)cc32)CC1 (configuration not stated) [Octoclothepin maleate salt] | 1.05 | 0.981 | 0.929 | 1.05 |
| CC1(C)S[C@@H]2[C@H](NC(=O)[C@H](N)c3ccccc3)C(=O)N2[C@H]1C(=O)O [Ampicillin sodium salt] | – | 0.773 | 0.112 | – |
| O=C(O)c1cc(=O)[nH]c(=O)[nH]1 [Orotic acid] | 0.976 | 1 | 1.01 | 0.993 |
| CC1CC(OC(=O)C(O)c2ccccc2)CC(C)(C)C1 (configuration not stated) [Cyclandelate] | 0.983 | 1 | 0.903 | 0.975 |
| Nc1cccc2c1C(=O)N(C1CCC(=O)NC1=O)C2=O (configuration not stated) [Pomalidomide] | 1.06 | 1.02 | 0.983 | 1.09 |
| COc1ccc(-c2noc(CC(=O)O)c2-c2ccc(OC)cc2)cc1 [Mofezolac] | 0.999 | 1.01 | 0.998 | 1.03 |
| COc1ccc(CN2CCN(C(c3ccc(F)cc3)c3ccc(F)cc3)CC2)c(OC)c1OC [Lomerizine dihydrochloride] | 0.997 | 1.01 | 0.978 | 0.986 |
| CS(=O)(=O)CCNCc1ccc(-c2ccc3ncnc(Nc4ccc(OCc5cccc(F)c5)c(Cl)c4)c3c2)o1 [Lapatinib] | 1.03 | 1 | 0.99 | 1.03 |
| O=C(O)c1cc(=O)c2ccccc2o1 [Chromocarb] | 0.981 | 0.998 | 1 | 1 |
| CCN(CC)C(=O)c1cccnc1 [Nikethamide] | 0.992 | 1 | 1.01 | 1 |
| Cc1cccc(C)c1NC(=O)CC12CCCN1CCC2 [Pilsicainide Hydrochloride] | 1.05 | 1 | 1 | 1.09 |
| CCN1/C(=C/C=C/C=C/c2sc3ccccc3[n+]2CC)Sc2ccccc21 [Dithiazanine iodide] | – | 1 | 0.695 | 1.02 |
| Cc1cc(O)c(C(=O)N[C@@H](C(=O)N[C@@H]2C(=O)N3C(C(=O)O)=C(CSc4nnnn4C)CS[C@H]23)c2ccc(O)cc2)cn1 [Cefpiramide] | 0.0197 (active) | 0.121 | 0.0047 (active) | 0.0147 (active) |
